Results filed as inconclusive are left out. Where a call stands in place of a potency, no number is given. Values without a mark were called inactive. Activity calls are given as the source filed them. Unless noted, calls come from the whole dose curve; as a rule, active = well fitted curve in the direction sought with a large enough effect; inconclusive = small, poorly fitted or top-dose-only effect, or another doubt; inactive = no such curve, though single readings can be large; an effect the other way counts as inactive or inconclusive.
Experiments:
[1] = target: Ubiquitin carboxyl-terminal hydrolase 1 (Homo sapiens) (UniProt O94782); test: Inhibitors of USP1/UAF1: Pilot qHTS (AID 504865); note: potency is the fitted concentration of half-maximal effect; nearly all actives have a fitted effect of over 35% in size
Chain of Ubiquitin carboxyl-terminal hydrolase 1 (Homo sapiens) (O94782 whole entry, looked up): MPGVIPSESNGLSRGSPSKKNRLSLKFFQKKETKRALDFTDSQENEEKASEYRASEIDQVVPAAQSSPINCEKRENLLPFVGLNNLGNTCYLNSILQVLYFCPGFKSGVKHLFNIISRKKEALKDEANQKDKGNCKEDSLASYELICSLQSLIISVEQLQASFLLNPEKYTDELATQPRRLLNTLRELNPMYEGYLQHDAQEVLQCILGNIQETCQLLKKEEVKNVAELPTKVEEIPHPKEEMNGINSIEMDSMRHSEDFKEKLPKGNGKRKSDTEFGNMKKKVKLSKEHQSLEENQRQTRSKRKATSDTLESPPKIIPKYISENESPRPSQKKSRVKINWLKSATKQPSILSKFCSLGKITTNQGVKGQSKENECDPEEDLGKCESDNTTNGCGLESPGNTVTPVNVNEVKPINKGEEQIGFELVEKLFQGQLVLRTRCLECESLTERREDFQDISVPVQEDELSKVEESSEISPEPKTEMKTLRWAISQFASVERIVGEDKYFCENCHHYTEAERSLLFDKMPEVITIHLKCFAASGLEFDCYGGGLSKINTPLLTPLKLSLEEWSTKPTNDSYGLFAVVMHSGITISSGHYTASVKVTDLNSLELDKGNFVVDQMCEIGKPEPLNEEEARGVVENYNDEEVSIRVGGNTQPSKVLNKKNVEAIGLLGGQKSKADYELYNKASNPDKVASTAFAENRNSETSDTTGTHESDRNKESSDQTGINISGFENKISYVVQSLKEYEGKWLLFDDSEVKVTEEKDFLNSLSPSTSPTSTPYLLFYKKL
Procedure, shortened: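 Kinetic fluorescence assay: 1nM USP1/UAF1, 15 min compound preincubation, then 150nM Ub-Rho; 480/540 nm.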

[2] = S16 Schwann cell PMP22 intronic element firefly luciferase assay (AID 624032); note: nearly all actives have a fitted effect of over 30% in size
Procedure, shortened: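 Rat S16 Schwann cells stably carrying a PMP22 intronic element-driven Fluc reporter were seeded overnight, then exposed to compounds for 24 h at 37 °C. Luminescence was normalized to PTC124 (positive control) and DMSO (0% activity).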

[3] = S16 Schwann cell PMP22 intronic element beta-lactamase assay (AID 624044; calls by dose curve; note: nearly all actives have a fitted effect of over 15% in size); conditions: S16 rat Schwann cells, PMP22 element beta-lactamase FRET, 24 h; ratio activity, negative = inhibition: at 38.3 µM (top of the series)
Procedure, shortened: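 Rat S16 Schwann cells with beta-Lac driven by a PMP22 intronic element, compound-treated 24 h at 37 °C. LiveBLAzer FRET B/G read: 460 nm normalized to potassium clavulanate vs DMSO; 535 nm FRET as viability; concentration-effect curves classified.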

[4] = qHTS profiling for inhibitors of Plasmodium falciparum proliferation (AID 504749); note: nearly all actives have a fitted effect of over 60% in size; conditions: P. falciparum in erythrocytes, SYBR Green DNA, 72 h, at 28.7 µM (top of the series)
Procedure, shortened: (§1)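 P. falciparum-infected erythrocytes (0.3% parasitemia, 2.5% hematocrit final) were exposed to compounds for 72 h at 37 C in 5% CO2, then lysed with SYBR Green buffer overnight at room temperature; parasite DNA fluorescence was normalized to artemisinin and DMSO controls.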

3D7 = test: as above; conditions: P. falciparum in erythrocytes, SYBR Green DNA, 72 h; series mostly up to 28.7 µM
Procedure, shortened: as §1

7G8 = test: as above; conditions: P. falciparum in erythrocytes, SYBR Green DNA, 72 h; series mostly up to 28.7 µM
Procedure, shortened: as §1

AA1029 = test: as above; conditions: P. falciparum in erythrocytes, SYBR Green DNA, 72 h; series mostly up to 28.7 µM
Procedure, shortened: as §1

AS120 = test: as above; conditions: P. falciparum in erythrocytes, SYBR Green DNA, 72 h; series mostly up to 28.7 µM
Procedure, shortened: as §1

ATS189 = test: as above; conditions: P. falciparum in erythrocytes, SYBR Green DNA, 72 h; series mostly up to 28.7 µM
Procedure, shortened: as §1

ATS95 = test: as above; conditions: P. falciparum in erythrocytes, SYBR Green DNA, 72 h; series mostly up to 28.7 µM
Procedure, shortened: as §1

C2A = test: as above; conditions: P. falciparum in erythrocytes, SYBR Green DNA, 72 h; series mostly up to 28.7 µM
Procedure, shortened: as §1

CP185 = test: as above; conditions: P. falciparum in erythrocytes, SYBR Green DNA, 72 h; series mostly up to 28.7 µM
Procedure, shortened: as §1

CP191 = test: as above; conditions: P. falciparum in erythrocytes, SYBR Green DNA, 72 h; series mostly up to 28.7 µM
Procedure, shortened: as §1

CP192 = test: as above; conditions: P. falciparum in erythrocytes, SYBR Green DNA, 72 h; series mostly up to 28.7 µM
Procedure, shortened: as §1

CP194 = test: as above; conditions: P. falciparum in erythrocytes, SYBR Green DNA, 72 h; series mostly up to 28.7 µM
Procedure, shortened: as §1

CP201 = test: as above; conditions: P. falciparum in erythrocytes, SYBR Green DNA, 72 h; series mostly up to 28.7 µM
Procedure, shortened: as §1

CP203 = test: as above; conditions: P. falciparum in erythrocytes, SYBR Green DNA, 72 h; series mostly up to 28.7 µM
Procedure, shortened: as §1

CP211 = test: as above; conditions: P. falciparum in erythrocytes, SYBR Green DNA, 72 h; series mostly up to 28.7 µM
Procedure, shortened: as §1

CP215 = test: as above; conditions: P. falciparum in erythrocytes, SYBR Green DNA, 72 h; series mostly up to 28.7 µM
Procedure, shortened: as §1

CP217 = test: as above; conditions: P. falciparum in erythrocytes, SYBR Green DNA, 72 h; series mostly up to 28.7 µM
Procedure, shortened: as §1

CP237 = test: as above; conditions: P. falciparum in erythrocytes, SYBR Green DNA, 72 h; series mostly up to 28.7 µM
Procedure, shortened: as §1

CP238 = test: as above; conditions: P. falciparum in erythrocytes, SYBR Green DNA, 72 h; series mostly up to 28.7 µM
Procedure, shortened: as §1

CP250 = test: as above; conditions: P. falciparum in erythrocytes, SYBR Green DNA, 72 h; series mostly up to 28.7 µM
Procedure, shortened: as §1

CP252 = test: as above; conditions: P. falciparum in erythrocytes, SYBR Green DNA, 72 h; series mostly up to 28.7 µM
Procedure, shortened: as §1

CP256 = test: as above; conditions: P. falciparum in erythrocytes, SYBR Green DNA, 72 h; series mostly up to 28.7 µM
Procedure, shortened: as §1

CP260 = test: as above; conditions: P. falciparum in erythrocytes, SYBR Green DNA, 72 h; series mostly up to 28.7 µM
Procedure, shortened: as §1

CP262 = test: as above; conditions: P. falciparum in erythrocytes, SYBR Green DNA, 72 h; series mostly up to 28.7 µM
Procedure, shortened: as §1

CP265 = test: as above; conditions: P. falciparum in erythrocytes, SYBR Green DNA, 72 h; series mostly up to 28.7 µM
Procedure, shortened: as §1

NC(Cc1ccc(Oc2cc(I)c(O)c(I)c2)c(I)c1)C(=O)O (centres undefined)
Potency [1]: 79.4 µM (active) | Potency [2]: inactive | Potency [3]: inactive | activity, negative = inhibition ([4]; parasite line A): 8.09% | activity, negative = inhibition ([4]; parasite line B): -0.518% | Potency (3D7): inactive | Potency (7G8): inactive | Potency (AA1029): inactive | Potency (AS120): inactive | Potency (ATS189): inactive | Potency (ATS95): inactive | Potency (C2A): inactive | Potency (CP185): inactive | Potency (CP191): inactive | Potency (CP192): inactive | Potency (CP194): inactive | Potency (CP201): inactive | Potency (CP203): inactive | Potency (CP211): inactive | Potency (CP215): inactive | Potency (CP217): inactive | Potency (CP237): inactive | Potency (CP238): inactive | Potency (CP250): inactive | Potency (CP252): inactive | Potency (CP256): inactive | Potency (CP260): inactive | Potency (CP262): inactive | Potency (CP265): inactive
